Source: PubChem BioAssay (NCATS)
Results filed as inconclusive are left out. Activity calls are given as the source filed them. Unless noted, the call rests on the fitted dose curve; in most records, active means well fitted curve in either direction with a large enough effect (not every such curve was filed as active); inconclusive means small, poorly fitted or top-dose-only effect, or another doubt; inactive means flat fitted curve, though single readings scatter.

How the values were obtained:
[1] = target: Lysosomal acid glucosylceramidase (Homo sapiens) (UniProt P04062); assay: Glucocerebrosidase-p2 (AID 348; in the data active means potency below about 10 µM; further: potency means the concentration at half of the fitted maximal effect); conditions: purified GBA, blue fluorogenic substrate, 40 min
Lysosomal acid glucosylceramidase (Homo sapiens), sequence (P04062 whole entry, looked up): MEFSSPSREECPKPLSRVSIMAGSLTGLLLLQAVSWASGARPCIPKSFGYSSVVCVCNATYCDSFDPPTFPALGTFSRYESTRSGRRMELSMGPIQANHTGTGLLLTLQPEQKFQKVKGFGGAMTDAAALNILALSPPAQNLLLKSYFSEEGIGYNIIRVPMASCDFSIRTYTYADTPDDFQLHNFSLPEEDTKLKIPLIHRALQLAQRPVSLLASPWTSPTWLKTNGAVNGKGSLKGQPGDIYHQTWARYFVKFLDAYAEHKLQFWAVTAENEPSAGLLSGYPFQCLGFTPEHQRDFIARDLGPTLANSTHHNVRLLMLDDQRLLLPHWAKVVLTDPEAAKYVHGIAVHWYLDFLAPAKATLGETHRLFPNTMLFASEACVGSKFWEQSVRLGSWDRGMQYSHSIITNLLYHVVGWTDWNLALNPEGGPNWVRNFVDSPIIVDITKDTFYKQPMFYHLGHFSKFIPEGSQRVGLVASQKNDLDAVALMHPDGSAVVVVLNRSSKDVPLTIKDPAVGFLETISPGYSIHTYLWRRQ
Summary of the method: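 Compounds titrated from 0.6 nM upwards against 0.2 nM enzyme in pH 5.9 citric acid/KH2PO4, taurocholate, tween-20; blue fluorogenic substrate 80 uM, 40 min room temperature, stopped and read Ex 365/Em 440 for AC50.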

[2] = AP1 Signaling Pathway (AID 357); conditions: ME-180 AP-1-bla reporter, EGF-induced, beta-lactamase ratio, 5 h; at 7.69 µM (top of the series) unless noted;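 further: ME-180 reporter cells stimulated with EGF at its EC50 level; on the % scale 0 is the no-effect control and ±100 the full control effect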
Summary of the method: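 Modulation of EGF-driven AP-1 transcription was assessed with a beta-lactamase reporter in ME-180 cells. Compound and EC50 EGF were co-incubated 5 hours at 37 °C before 2.5-hour CCF4 loading at room temperature and dual-emission reading.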

[3] = target: Cytochrome P450 1A2 (Homo sapiens) (UniProt P05177); assay: p450-cyp1a2 (AID 410; calls by dose curve; further: potency means the concentration at half of the fitted maximal effect;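 on activity change, negative = inhibition: -100% = full effect of reference inhibitor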); conditions: recombinant CYP1A2, luciferin-ME demethylation, luminescence; series mostly up to 57 µM
Cytochrome P450 1A2 (Homo sapiens), sequence (P05177 whole entry, looked up): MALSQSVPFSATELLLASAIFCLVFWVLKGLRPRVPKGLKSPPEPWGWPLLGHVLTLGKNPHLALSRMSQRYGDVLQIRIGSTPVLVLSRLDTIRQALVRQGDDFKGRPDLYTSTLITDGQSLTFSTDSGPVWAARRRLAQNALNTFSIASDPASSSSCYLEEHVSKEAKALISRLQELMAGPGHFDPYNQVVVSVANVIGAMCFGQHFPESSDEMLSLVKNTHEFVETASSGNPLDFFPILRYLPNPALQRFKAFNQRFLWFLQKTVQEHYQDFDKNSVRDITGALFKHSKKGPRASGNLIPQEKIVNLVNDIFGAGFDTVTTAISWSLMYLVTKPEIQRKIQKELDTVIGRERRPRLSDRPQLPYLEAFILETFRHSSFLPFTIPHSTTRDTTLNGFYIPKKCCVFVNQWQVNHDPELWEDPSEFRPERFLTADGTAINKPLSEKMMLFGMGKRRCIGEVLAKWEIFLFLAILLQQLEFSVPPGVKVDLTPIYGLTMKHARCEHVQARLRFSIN
Summary of the method: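 Human CYP1A2 (20nM) demethylated Luciferin-ME at its Km (100uM) in 100mM KPO4. After 10 min compound preincubation, NADPH regeneration ran the reaction 60 min at room temperature. Luciferin was read by luminescence, normalized to 57 uM furafylline.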

[4] = NFAT Signaling Pathway (AID 444); conditions: Jurkat NFAT-bla M1, carbachol, beta-lactamase ratio, 5 h; at 7.69 µM (top of the series) unless noted;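 further: carbachol stimulus at about its EC50 of 1 µM final; on the % scale 0 is the no-effect control and ±100 the full control effect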
Summary of the method: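 Jurkat cells carrying an NFAT-driven β-lactamase reporter and co-transfected muscarinic M1 receptor were treated with compound plus carbachol (1 uM final, an EC50 level) for 5 h at 37 °C. CCF4 loading followed for 1 h at RT; 460/530 nm ratio gave %activity.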

[5] = Stat Signaling Pathway (AID 446); conditions: ME-180 SIE beta-lactamase reporter, IL-6 stimulated, 5 h; at 7.69 µM (top of the series) unless noted;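 further: ME-180 cervical cancer cells given 40 pM IL-6 alongside compound; SIE-controlled beta-lactamase reporter measured as 460/530 nm FRET emission ratio; on the % scale 0 is the no-effect control and ±100 the full control effect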
Summary of the method: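 ME-180 SIE-bla cells; overnight plating; cpd + IL-6 40 pM, 5 h, 37 C; LiveBLAzer 2.5 h RT; 460/530 nm emission ratio. Normalized to 300 pM IL-6 and 125 nM JAK inhibitor controls.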

[6] = target: Glucocorticoid receptor (Homo sapiens) (UniProt P04150); assay: GR-EFC Redistribution (AID 451; calls by dose curve; further: potency means the concentration at half of the fitted maximal effect); conditions: CHO-K1 GR-EFC translocation, beta-gal luminescence, 2 h
Glucocorticoid receptor (Homo sapiens), sequence (P04150 whole entry, looked up, the tested form may be a part): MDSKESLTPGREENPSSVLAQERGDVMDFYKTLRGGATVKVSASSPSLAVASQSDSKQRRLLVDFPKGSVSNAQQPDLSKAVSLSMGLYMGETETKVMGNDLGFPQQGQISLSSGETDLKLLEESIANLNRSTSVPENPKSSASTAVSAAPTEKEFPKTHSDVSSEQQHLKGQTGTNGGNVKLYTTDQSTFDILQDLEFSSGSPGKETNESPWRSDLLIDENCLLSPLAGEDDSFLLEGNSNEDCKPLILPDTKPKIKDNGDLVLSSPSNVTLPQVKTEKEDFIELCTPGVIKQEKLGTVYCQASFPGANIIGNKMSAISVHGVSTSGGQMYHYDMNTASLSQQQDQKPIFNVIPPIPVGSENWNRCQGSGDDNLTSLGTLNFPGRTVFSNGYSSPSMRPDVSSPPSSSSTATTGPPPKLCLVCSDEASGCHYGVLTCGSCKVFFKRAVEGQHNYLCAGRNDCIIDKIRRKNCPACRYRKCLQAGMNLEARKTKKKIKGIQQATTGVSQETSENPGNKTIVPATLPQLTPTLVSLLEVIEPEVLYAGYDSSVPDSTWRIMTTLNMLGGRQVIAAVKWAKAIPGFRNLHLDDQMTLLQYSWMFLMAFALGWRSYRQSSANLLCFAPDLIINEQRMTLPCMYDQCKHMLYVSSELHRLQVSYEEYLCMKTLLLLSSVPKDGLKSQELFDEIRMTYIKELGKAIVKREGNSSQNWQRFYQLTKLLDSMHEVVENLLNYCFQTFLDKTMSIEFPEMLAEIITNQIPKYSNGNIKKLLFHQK
Summary of the method: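 CHO-K1 cells stably expressing nuclear-localized β-gal enzyme acceptor and GR fused C-terminally to the enzyme donor fragment; ligand-driven nuclear translocation restores β-gal by complementation. Compounds titrated up to 46 uM final, 2 h at 37 °C; luminescence read.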

[7] = target: Mitogen-activated protein kinase 10 (Mus musculus) (UniProt Q61831); assay: JNK3 AlphaScreen Assay (AID 530); conditions: JNK3 lysate, c-Jun phosphorylation; series mostly up to 57.1 µM;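 further: kinase came from lysate of stimulated human HepG2 cells; signal reports phosphorylation of biotinylated GST-cJun 1-79 at Ser73 with 10 µM ATP; on the % scale 0 is the no-effect control and ±100 the full control effect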
Summary of the method: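 JNK3 came from HepG2 lysates pre-activated with IL-1beta and TNF-alpha and phosphorylated biotinylated GST-cJun (1-79) at 10 uM ATP, pH 7.6, room temperature. Compounds were titrated. AlphaScreen signal used anti-phospho-cJun (Ser73) antibody.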

[8] = target: 3',5'-cyclic-AMP phosphodiesterase 4B (Homo sapiens) (UniProt Q07343); assay: qHTS Assay for Inhibitors of PDE-IV (AID 607; active means well fitted activation curve with a large enough effect in the main read-out, with a control signal flat, not every such curve was filed as active; further: % of control where 0% means no effect); conditions: HEK293 ACTOne CNG channel cells, membrane potential fluorescence; series mostly up to 22.9 µM
3',5'-cyclic-AMP phosphodiesterase 4B (Homo sapiens), sequence (Q07343 whole entry, looked up): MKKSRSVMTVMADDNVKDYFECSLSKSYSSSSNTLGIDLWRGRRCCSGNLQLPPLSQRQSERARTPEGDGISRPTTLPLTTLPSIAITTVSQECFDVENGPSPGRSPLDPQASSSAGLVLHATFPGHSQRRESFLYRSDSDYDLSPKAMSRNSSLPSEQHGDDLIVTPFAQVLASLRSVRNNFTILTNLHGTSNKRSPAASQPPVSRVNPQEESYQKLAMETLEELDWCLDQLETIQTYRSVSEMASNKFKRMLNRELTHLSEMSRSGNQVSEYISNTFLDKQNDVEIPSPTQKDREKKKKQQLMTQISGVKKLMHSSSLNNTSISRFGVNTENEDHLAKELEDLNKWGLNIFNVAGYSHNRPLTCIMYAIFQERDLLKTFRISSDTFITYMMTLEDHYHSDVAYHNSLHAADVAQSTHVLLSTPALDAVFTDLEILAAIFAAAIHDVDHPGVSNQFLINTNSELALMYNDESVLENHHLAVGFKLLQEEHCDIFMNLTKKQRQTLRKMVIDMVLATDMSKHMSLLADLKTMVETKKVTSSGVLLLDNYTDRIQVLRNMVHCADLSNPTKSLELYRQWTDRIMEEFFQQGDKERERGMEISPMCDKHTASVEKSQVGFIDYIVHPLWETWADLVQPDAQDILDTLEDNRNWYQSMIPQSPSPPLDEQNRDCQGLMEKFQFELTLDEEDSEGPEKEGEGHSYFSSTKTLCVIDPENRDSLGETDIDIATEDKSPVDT
Summary of the method: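 ACTOne HEK293 cells carry a modified cAMP-gated CNG channel and express endogenous PDE4; plated 1000 cells/well, compounds up to 22.9 uM final. Membrane-potential dye fluorescence (ex 535/em 590) was read; parental cells received 10 uM forskolin + 100 uM RO 20-1724.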

[9] = target: Cytochrome P450 2C9 (Homo sapiens) (UniProt P11712); assay: qHTS Assay for Inhibitors and Substrates of Cytochrome P450 2C9 (AID 883; active means well fitted inhibition curve with a large enough effect; further: nearly all actives have a fitted effect of over 60% in size; further: potency means the concentration at half of the fitted maximal effect); conditions: recombinant CYP2C9, luciferin-H luminescence, 60 min; series mostly up to 57.1 µM
Cytochrome P450 2C9 (Homo sapiens), sequence (P11712 whole entry, looked up): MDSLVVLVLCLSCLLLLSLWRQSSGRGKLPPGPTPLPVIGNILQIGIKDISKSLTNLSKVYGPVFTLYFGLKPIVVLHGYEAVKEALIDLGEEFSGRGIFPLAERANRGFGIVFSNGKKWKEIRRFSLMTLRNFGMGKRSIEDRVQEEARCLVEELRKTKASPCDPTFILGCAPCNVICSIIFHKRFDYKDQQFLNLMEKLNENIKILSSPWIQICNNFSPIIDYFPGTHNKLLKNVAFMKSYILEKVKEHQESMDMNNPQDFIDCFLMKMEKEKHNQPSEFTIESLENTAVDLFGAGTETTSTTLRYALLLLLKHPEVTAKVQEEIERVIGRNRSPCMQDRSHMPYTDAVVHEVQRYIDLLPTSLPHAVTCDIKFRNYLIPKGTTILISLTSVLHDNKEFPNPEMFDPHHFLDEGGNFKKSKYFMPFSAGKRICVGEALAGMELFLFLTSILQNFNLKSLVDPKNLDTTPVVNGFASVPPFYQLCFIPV
Summary of the method: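 Human CYP2C9 (10nM) hydroxylated Luciferin-H (100uM, at its KM) to luciferin in 25mM KPO4. Compound was preincubated 10 min at 37C, then NADPH regeneration started a 60 min reaction at 37C. Luminescence was read after detection reagent, normalized to 57uM sulphaphenazole.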

[10] = qHTS Assay for Lipid Storage Modulators (AID 1519; calls by dose curve); conditions: Drosophila S3 cells, BODIPY lipid droplet/cell ratio, laser cytometry, cells loaded with oleic acid; for activity change, negative = inhibition: at 57.5 µM (top of the series)
Summary of the method: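 Cells seeded at 5,000 per well were treated with compounds over a concentration series and loaded with oleic acid (400 uM, as added). Lipid droplet fluorescence (488 nm excitation, 500-530 nm channel) was read by laser-scanning cytometry and normalized to 20 uM Triacsin C.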

[11] = Primary qHTS for small molecule stabilizers of the endoplasmic reticulum resident proteome: Secreted ER Calcium Modulated Protein (SERCaMP) assay (AID 1508630; active means well fitted inhibition curve with a large enough effect; further: on the % scale 0 is the no-effect control and ±100 the full control effect); conditions: SH-SY5Y GLuc-SERCaMP (Gaussia luciferase released on ER calcium loss) secretion, thapsigargin, luminescence; series mostly up to 38.4 µM
Summary of the method: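 GLuc-SERCaMP-expressing SH-SY5Y cells, pretreated 16 h with compound, are challenged with thapsigargin to empty ER calcium stores; after 4 h, coelenterazine is added directly to the medium and luminescence is imaged.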

[12] = measured here: cell count channel max response
[13] = measured here: lipid channel max response

SMILES | Potency [1] | activity change, negative = inhibition [2] | Potency [3] | activity change, negative = inhibition [4] | activity, negative = inhibition [5] | Potency [6] | outcome [7] | Potency [8] | Potency [9] | activity change, negative = inhibition [10] | max response [10, 12] | max response [10, 13] | Potency [11]
O=C(c1csnn1)N1CCC2(CC1)CN(c1ccncc1)C2 | > 11.4 µM (inactive) | -12.4% (inactive) | inactive | -12.8% (inactive) | -7.18% (inactive) | > 46 µM (inactive) | inactive | inactive | 2.51 µM (active) | 0.619% (inactive) | 4.32% | 5.47% | inactive
CC(=O)N1CCC[C@@]2(CCN(c3ncccn3)C2)C1 | > 11.4 µM (inactive) | 2.25% (inactive) | inactive | 13.2% (inactive) | -10.4% (inactive) | > 46 µM (inactive) | inactive | inactive |  | 2.8% (inactive) | 18.6% | 25.4% | inactive
O=C(c1cnccn1)N1CCC2(CCN(Cc3nccs3)CC2)CC1 | > 11.4 µM (inactive) | 2.79% (inactive) | inactive | 9.93% (inactive) | 3.3% (inactive) | > 46 µM (inactive) | inactive | inactive |  | 2.95% (inactive) | -0.576% | 4.52% | inactive
COCC(=O)N1CCC[C@@]2(CCN(c3ncccn3)C2)C1 | > 11.4 µM (inactive) | -8.65% (inactive) | inactive | -4.08% (inactive) | -2.01% (inactive) | > 46 µM (inactive) | inactive | inactive |  | -2.11% (inactive) | 19.1% | 20.3% | inactive
CC(C)NC(=O)N1CC2(CCN(S(=O)(=O)c3ccccc3)CC2)C1 | > 11.4 µM (inactive) | -9.04% (inactive) | inactive | 21.2% (inactive) | -0.15% (inactive) | > 46 µM (inactive) | inactive | inactive |  | -7.9% (inactive) | 3.88% | -2.51% | inactive
COC(=O)N1CCC[C@@]2(CCN(c3ccccn3)C2)C1 | > 11.4 µM (inactive) | -6.02% (inactive) | 15.8 µM (active) | -1.97% (inactive) | 7.71% (inactive) | > 46 µM (inactive) | inactive | inactive |  | 5.17% (inactive) | 2.62% | 11% | inactive
Cc1noc(C)c1C(=O)N1CCC2(CCCN(C(=O)NC(C)C)C2)CC1 | > 11.4 µM (inactive) | 10.5% (inactive) | inactive | 8.68% (inactive) | -2.07% (inactive) | > 46 µM (inactive) | inactive | inactive | inactive | 6.76% (inactive) | 0.437% | 10.1% | inactive
COC(=O)N1CCC2(CCN(C(=O)Nc3ccccc3)CC2)CC1 | > 11.4 µM (inactive) | -4.41% (inactive) | inactive | 4.8% (inactive) | 0.0402% (inactive) | > 46 µM (inactive) | inactive | inactive |  | 5.74% (inactive) | 8.07% | 17.4% | inactive
O=C(c1ccncc1)N1CCC2(CC1)CCN(c1ccccc1)CC2 | > 11.4 µM (inactive) | -1.33% (inactive) | inactive | 12.8% (inactive) | -1.17% (inactive) | > 46 µM (inactive) | inactive | inactive |  | 2.16% (inactive) | 0.126% | 6.62% | inactive
Cc1noc(C)c1C(=O)N1CCC2(CC1)CN(C(=O)Nc1cccc(F)c1)C2 | > 11.4 µM (inactive) | 6.42% (inactive) | inactive | 19.9% (inactive) | 0.457% (inactive) | > 46 µM (inactive) | inactive | inactive |  | 1.43% (inactive) | -7.63% | -0.901% | inactive
COCC(=O)N1CCC[C@@]2(CCN(C(=O)Nc3ccc(OC)cc3)C2)C1 | > 11.4 µM (inactive) | -7.62% (inactive) | inactive | 11.4% (inactive) | 6.35% (inactive) | > 46 µM (inactive) | inactive | inactive |  | 0.357% (inactive) | 1.93% | 5.76% | inactive
CC(=O)N1CCC2(CCN(Cc3ccncc3)CC2)CC1 | > 11.4 µM (inactive) | 5.96% (inactive) | inactive | -0.25% (inactive) | -6.6% (inactive) | > 46 µM (inactive) | inactive | inactive |  | 2.82% (inactive) | 7.01% | 14.4% | inactive
CN1CCC2(CC1)CCN(C(=O)c1cc(C(F)(F)F)cc(C(F)(F)F)c1)CC2 | > 11.4 µM (inactive) | -8.71% (inactive) | inactive | -5.98% (inactive) | -2.34% (inactive) | > 46 µM (inactive) | inactive | inactive |  | 1.93% (inactive) | -7.21% | -4.06% | inactive
CN1CC[C@@]2(CCCN(C(=O)c3cccc(F)c3)C2)C1 | > 11.4 µM (inactive) | -5.96% (inactive) | inactive | -2.53% (inactive) | -8.35% (inactive) | > 46 µM (inactive) | inactive | inactive |  | 3.45% (inactive) | 3.46% | 12.3% | inactive
